Here are results for three compounds from ChEMBL document CHEMBL2218924, “A broad activity screen in support of a chemogenomic map for kinase signalling research and drug discovery” (Biochem J, 2013).

For experiment [1], the target named is Serine/threonine-protein kinase 33 (Homo sapiens) (UniProt Q9BYT3). As to conditions: at 1 µM.
The target is the same in experiment [2]. The conditions noted are these: at 10 µM.
Experiment [3] concerns the target Serine/threonine-protein kinase PLK2 (Homo sapiens) (UniProt Q9NYY3). The conditions noted are these: at 1 µM.
For experiment [4] the target is unchanged. As to conditions: at 10 µM.
The target of experiment [5] is T1, Serine/threonine-protein kinase TAO2 (Homo sapiens) (UniProt Q9UL54).
T1 sequence (whole entry): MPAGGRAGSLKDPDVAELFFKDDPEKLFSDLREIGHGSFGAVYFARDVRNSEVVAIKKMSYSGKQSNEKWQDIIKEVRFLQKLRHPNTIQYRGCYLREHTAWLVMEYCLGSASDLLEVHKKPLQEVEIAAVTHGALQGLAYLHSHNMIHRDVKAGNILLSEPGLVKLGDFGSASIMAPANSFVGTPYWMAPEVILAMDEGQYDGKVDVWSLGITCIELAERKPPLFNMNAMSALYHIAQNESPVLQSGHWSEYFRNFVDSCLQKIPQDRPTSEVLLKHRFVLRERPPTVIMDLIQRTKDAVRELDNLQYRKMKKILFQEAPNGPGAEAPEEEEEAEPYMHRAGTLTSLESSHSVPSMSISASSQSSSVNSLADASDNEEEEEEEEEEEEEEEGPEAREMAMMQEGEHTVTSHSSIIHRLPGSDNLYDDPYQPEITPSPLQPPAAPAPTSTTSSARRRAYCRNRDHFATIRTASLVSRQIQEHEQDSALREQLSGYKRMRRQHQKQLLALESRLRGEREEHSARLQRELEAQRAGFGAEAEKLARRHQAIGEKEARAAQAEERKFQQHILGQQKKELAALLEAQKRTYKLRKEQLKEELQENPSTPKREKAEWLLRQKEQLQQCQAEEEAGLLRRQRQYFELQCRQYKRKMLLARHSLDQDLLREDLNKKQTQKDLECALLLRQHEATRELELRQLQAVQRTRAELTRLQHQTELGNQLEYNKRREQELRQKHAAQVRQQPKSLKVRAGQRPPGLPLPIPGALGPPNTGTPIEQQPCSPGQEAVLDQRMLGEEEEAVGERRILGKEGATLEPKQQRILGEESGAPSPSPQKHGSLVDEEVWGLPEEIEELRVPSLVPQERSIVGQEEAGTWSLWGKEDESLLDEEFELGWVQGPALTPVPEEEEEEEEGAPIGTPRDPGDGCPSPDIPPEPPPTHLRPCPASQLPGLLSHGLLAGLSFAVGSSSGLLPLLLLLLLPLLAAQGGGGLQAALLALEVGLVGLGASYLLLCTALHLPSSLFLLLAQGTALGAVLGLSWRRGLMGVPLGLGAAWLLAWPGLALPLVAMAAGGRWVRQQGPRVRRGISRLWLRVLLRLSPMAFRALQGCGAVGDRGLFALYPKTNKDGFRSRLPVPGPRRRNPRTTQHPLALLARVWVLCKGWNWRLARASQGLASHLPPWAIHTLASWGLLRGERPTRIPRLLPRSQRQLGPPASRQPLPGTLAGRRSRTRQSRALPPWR
The conditions noted are these: at 1 µM.

The target in experiment [6] is T1, Serine/threonine-protein kinase TAO2 (Homo sapiens). As to conditions: at 10 µM.
In experiment [7] the target is T2, Serine/threonine-protein kinase TBK1 (Homo sapiens) (UniProt Q9UHD2).
T2 sequence (whole entry): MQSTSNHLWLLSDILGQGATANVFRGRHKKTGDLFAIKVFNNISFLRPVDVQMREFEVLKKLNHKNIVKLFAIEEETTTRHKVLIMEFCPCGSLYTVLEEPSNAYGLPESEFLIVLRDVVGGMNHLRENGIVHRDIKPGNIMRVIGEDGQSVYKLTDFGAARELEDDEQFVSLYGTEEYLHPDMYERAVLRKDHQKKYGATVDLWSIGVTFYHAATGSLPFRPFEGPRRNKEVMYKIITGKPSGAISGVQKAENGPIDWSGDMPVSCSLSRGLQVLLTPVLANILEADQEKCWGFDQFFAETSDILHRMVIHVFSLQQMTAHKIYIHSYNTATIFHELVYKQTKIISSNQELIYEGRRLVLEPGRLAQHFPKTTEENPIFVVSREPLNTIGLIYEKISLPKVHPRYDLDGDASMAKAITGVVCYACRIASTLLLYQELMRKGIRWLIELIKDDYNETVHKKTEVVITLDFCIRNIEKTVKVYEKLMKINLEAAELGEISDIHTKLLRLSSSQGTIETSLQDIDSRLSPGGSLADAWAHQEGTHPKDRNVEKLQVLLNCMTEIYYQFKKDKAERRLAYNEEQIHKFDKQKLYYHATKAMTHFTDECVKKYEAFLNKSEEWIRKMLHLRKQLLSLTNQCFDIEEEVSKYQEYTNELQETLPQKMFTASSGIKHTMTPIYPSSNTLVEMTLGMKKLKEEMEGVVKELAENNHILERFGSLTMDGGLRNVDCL
The conditions noted are these: at 10 µM.

Experiment [8] has as its target Tyrosine-protein kinase SYK (Homo sapiens) (UniProt P43405). As to conditions: at 1 µM.
Experiment [9] shares this target. As to conditions: at 10 µM.
Experiment [10] addresses T3, Mitogen-activated protein kinase kinase kinase 7 (Homo sapiens) (UniProt O43318).
T3 sequence (whole entry): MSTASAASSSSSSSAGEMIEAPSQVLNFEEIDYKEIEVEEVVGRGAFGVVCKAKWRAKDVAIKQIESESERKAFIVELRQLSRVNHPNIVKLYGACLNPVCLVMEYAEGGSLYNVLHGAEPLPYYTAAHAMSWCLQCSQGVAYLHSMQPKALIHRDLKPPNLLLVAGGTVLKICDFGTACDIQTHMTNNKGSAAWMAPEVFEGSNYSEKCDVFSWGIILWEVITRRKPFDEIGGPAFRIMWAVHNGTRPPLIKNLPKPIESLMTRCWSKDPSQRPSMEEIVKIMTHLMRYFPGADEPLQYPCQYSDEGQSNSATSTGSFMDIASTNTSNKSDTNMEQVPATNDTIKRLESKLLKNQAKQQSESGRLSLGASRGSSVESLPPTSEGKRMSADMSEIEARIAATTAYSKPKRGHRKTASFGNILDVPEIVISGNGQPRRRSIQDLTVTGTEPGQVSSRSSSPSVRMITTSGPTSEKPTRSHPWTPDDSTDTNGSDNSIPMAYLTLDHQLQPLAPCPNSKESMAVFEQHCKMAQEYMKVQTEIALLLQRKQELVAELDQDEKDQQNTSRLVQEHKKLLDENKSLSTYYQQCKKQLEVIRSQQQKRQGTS
As to conditions: at 1 µM.

For experiment [11], the target named is T3, Mitogen-activated protein kinase kinase kinase 7 (Homo sapiens). The conditions noted are these: at 10 µM.
Experiment [12] concerns the target T4, Serine/threonine-protein kinase TAO1 (Homo sapiens) (UniProt Q7L7X3).
T4 sequence (whole entry): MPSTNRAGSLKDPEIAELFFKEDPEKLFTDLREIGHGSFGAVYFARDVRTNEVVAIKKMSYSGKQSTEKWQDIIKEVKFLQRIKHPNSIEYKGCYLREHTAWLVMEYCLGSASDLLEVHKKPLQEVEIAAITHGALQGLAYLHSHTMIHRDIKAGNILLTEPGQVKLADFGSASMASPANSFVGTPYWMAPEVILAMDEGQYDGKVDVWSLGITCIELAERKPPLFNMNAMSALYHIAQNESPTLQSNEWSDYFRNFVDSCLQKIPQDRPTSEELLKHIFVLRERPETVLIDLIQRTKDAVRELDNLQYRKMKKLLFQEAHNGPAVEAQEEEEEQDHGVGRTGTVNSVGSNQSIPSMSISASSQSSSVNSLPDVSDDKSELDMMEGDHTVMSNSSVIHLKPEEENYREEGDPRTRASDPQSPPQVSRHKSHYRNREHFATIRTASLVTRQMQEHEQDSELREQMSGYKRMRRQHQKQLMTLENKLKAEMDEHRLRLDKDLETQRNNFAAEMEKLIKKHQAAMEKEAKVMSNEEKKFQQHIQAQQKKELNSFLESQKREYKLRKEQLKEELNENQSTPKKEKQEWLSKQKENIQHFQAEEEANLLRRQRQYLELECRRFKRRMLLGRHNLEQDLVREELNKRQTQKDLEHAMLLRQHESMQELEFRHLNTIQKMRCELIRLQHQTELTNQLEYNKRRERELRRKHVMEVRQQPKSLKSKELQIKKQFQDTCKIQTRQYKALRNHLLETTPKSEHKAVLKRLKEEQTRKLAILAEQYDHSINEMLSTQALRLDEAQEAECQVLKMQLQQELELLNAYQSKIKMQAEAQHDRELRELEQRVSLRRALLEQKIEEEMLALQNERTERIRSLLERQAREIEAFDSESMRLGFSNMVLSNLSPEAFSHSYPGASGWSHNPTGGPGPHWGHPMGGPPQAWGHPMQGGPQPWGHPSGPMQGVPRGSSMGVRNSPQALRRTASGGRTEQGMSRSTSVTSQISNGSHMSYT
The conditions noted are these: at 1 µM.

In experiment [13] the target is T4, Serine/threonine-protein kinase TAO1 (Homo sapiens). As to conditions: at 10 µM.
Experiment [14] addresses T5, Serine/threonine-protein kinase TAO3 (Homo sapiens) (UniProt Q9H2K8).
T5 sequence (whole entry): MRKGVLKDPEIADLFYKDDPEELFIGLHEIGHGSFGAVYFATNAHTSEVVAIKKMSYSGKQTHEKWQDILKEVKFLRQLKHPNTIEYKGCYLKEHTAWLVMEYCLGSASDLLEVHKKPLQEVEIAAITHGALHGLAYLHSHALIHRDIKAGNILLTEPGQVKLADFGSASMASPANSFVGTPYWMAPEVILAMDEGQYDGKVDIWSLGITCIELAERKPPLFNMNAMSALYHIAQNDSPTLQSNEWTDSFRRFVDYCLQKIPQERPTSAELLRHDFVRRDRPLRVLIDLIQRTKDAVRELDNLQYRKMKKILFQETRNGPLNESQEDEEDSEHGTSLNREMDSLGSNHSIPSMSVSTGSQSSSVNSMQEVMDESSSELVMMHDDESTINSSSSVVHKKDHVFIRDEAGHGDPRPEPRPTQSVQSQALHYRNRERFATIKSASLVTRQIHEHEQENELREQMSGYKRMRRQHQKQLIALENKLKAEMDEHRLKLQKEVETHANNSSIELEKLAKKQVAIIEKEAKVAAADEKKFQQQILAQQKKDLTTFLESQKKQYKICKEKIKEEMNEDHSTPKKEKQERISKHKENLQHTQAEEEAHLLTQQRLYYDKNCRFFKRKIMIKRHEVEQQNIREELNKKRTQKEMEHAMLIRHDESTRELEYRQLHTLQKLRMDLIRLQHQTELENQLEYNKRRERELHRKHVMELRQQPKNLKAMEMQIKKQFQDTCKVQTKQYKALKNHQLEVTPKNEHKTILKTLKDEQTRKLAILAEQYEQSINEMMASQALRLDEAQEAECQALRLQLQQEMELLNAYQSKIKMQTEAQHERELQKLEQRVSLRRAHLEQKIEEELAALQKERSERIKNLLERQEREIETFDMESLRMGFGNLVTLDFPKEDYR
The conditions noted are these: at 1 µM.

The target of experiment [15] is T5, Serine/threonine-protein kinase TAO3 (Homo sapiens). The conditions noted are these: at 10 µM.
Experiment [16] deals with T2, Serine/threonine-protein kinase TBK1 (Homo sapiens). The conditions noted are these: at 1 µM.
The target of experiment [17] is T6, TGF-beta receptor type-1 (Homo sapiens) (UniProt P36897).
T6 sequence (whole entry): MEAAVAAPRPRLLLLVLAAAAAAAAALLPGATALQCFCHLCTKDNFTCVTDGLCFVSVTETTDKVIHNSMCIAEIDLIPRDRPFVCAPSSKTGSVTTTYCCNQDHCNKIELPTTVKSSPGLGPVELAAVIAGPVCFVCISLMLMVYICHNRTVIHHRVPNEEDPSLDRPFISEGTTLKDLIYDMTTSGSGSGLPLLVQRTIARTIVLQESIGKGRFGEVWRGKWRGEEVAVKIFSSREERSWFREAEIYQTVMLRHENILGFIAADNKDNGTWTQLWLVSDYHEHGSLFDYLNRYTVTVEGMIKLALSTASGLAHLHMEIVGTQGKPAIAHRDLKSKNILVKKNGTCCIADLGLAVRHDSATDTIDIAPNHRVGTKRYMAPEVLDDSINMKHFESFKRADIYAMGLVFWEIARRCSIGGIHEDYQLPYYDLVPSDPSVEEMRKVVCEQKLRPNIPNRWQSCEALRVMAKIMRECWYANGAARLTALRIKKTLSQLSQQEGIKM
The conditions noted are these: at 1 µM.

For experiment [18], the target named is T6, TGF-beta receptor type-1 (Homo sapiens). As to conditions: at 10 µM.
Experiment [19] concerns the target Insulin-like growth factor 1 receptor (Homo sapiens) (UniProt P08069). The conditions noted are these: at 1 µM.
The target is the same in experiment [20]. The conditions noted are these: at 10 µM.

Serine/threonine-protein kinase 33 (Homo sapiens), sequence (Q9BYT3 whole entry, looked up): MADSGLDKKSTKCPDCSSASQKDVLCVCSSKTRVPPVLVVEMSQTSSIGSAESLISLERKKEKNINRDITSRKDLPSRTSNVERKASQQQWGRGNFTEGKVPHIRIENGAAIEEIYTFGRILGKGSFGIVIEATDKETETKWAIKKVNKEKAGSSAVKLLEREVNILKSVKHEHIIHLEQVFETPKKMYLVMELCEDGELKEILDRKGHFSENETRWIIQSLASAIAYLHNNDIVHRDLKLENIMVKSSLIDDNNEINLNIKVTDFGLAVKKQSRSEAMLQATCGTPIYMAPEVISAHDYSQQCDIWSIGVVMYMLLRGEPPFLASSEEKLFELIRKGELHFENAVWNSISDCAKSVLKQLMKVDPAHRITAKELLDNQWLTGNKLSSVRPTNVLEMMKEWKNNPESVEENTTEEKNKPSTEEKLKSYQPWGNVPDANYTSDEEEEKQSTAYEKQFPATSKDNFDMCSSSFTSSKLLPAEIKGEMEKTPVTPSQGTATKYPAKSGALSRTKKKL
Serine/threonine-protein kinase PLK2 (Homo sapiens), sequence (Q9NYY3 whole entry, looked up): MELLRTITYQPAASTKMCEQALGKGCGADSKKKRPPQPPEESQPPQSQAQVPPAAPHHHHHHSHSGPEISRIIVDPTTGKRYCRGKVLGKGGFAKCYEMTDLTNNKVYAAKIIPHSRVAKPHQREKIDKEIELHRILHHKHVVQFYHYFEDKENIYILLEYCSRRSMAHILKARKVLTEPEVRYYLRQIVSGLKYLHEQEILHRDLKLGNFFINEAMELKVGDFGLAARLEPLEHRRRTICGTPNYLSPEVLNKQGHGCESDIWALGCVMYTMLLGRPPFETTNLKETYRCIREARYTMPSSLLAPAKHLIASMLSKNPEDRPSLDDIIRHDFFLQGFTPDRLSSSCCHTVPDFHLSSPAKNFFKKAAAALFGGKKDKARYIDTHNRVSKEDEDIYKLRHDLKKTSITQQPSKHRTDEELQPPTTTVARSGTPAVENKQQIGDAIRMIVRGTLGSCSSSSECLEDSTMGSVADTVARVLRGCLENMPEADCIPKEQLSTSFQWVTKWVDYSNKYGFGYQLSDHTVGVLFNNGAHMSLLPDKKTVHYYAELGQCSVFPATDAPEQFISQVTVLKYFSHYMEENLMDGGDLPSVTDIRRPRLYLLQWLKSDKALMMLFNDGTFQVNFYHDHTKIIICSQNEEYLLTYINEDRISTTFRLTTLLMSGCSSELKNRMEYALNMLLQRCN
Insulin-like growth factor 1 receptor (Homo sapiens), sequence (P08069 31-736 limits assumed): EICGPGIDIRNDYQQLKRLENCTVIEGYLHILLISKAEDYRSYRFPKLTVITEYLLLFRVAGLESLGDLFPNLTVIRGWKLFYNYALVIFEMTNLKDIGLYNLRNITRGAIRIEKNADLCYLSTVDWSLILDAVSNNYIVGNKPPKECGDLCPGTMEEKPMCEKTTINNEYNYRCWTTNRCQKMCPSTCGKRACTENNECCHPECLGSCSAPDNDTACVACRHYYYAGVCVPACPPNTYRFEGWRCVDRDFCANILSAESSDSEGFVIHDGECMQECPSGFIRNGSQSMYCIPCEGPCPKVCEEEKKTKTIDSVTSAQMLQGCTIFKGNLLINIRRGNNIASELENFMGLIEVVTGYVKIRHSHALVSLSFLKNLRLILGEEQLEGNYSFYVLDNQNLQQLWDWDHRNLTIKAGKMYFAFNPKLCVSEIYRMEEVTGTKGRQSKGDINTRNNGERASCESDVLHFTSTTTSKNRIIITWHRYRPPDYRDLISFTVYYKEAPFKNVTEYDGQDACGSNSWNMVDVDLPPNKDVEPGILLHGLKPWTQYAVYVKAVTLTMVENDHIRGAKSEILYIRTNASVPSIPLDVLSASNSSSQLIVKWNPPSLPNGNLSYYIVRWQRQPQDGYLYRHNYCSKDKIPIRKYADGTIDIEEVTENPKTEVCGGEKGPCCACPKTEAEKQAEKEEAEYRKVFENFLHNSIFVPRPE
Insulin-like growth factor 1 receptor (Homo sapiens), sequence (P08069 741-1367 limits assumed): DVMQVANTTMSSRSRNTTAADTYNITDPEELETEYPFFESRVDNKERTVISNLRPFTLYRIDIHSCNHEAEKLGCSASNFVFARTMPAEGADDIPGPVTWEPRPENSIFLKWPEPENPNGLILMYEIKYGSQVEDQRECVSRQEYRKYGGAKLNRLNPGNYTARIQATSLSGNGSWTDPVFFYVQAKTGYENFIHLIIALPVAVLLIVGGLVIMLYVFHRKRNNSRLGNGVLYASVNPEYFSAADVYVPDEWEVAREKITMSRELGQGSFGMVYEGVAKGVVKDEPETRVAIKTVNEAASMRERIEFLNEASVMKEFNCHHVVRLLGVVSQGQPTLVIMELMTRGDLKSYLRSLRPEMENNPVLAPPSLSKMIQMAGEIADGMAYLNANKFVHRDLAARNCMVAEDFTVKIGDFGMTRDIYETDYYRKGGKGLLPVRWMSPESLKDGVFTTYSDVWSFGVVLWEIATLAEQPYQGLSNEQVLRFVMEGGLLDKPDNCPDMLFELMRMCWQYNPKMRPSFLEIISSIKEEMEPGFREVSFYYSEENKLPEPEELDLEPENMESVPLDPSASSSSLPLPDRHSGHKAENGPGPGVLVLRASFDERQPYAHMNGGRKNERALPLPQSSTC

In the case of `O=C1c2ccccc2-c2nc3nnnn3nc21`, the residual activity in experiment [1] was 103%; in experiment [2], 100%; in experiment [3] it was 73%; in experiment [4], 34%; in experiment [5], 111%; in experiment [6], 103%. The residual activity in experiment [7] came out at 83%.
Turning to `CC(C)[C@H](CO)Nc1nc(Nc2cccc(Cl)c2)c2ncn(C(C)C)c2n1`, the residual activity was found to be 89% in [1]; 53% in experiment [2]; 101% in experiment [3]; 86% in [4]; 102% in experiment [8]; 60% in experiment [9]. Moreover, the residual activity in [10] was 73%; in experiment [11] it was 20%; in experiment [12], 82%; in [13] it was 26%; in experiment [5], 98%; in experiment [6] it was 49%. Besides, the residual activity in experiment [14] is 82%; in experiment [15], 32%; in experiment [16], 90%; in experiment [7], 66%; in experiment [17] it was 95%; in experiment [18], 93%. Moreover, the residual activity turned out to be 48% in experiment [19] and 12% in [20].
As to `CN[C@@H]1C[C@H]2O[C@@](C)([C@@H]1OC)n1c3ccccc3c3c4c(c5c6ccccc6n2c5c31)C(=O)NC4`, the residual activity in experiment [7] was 0%; in experiment [17], 79%; in [18] it was 30%.
